Assay results taken from PubChem BioAssay (NCATS).
“And” between values parts separate entries of the source, which are not always exact repeats. Identical values can stand only once. Inconclusive results are not listed. The source made the active and inactive calls. Unless noted, calls follow the shape of the dose curve; as a rule, active = well fitted curve in either direction with a large enough effect (not every such curve was filed as active); inconclusive = small, poorly fitted or top-dose-only effect, or another doubt; inactive = flat fitted curve, though single readings scatter.

Assays:
[1] = target: Glucocorticoid receptor (Homo sapiens) (UniProt P04150); experiment: GR-GFP Redistribution (AID 450;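 active = compounds whose dose series gives a full or clear partial fitted curve of increased nuclear translocation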; also: potency is read from the fitted curve at half-maximal effect); conditions: U2OS GR-GFP nuclear translocation, laser cytometry, 2 h
Sequence of Glucocorticoid receptor (Homo sapiens) (P04150 whole entry, looked up, the tested form may be a part): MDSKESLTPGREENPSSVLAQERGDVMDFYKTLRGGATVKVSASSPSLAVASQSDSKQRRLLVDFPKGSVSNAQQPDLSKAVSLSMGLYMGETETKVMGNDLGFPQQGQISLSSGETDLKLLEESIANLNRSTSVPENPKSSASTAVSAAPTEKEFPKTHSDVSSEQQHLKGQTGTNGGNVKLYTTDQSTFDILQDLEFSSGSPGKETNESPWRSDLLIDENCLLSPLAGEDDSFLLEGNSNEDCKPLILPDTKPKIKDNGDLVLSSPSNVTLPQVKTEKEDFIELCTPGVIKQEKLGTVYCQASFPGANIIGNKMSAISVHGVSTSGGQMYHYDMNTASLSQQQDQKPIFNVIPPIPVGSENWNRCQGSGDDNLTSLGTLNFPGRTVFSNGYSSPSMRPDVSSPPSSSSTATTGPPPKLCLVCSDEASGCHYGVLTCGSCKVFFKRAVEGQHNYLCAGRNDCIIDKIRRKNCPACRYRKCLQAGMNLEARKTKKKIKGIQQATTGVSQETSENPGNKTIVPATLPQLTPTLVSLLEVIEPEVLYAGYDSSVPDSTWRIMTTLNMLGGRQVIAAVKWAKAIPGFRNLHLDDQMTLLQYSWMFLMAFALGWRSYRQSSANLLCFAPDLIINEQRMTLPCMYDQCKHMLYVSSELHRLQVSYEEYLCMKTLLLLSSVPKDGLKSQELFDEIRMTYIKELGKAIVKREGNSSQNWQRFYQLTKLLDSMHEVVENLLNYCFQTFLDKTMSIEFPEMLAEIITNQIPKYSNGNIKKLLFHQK

[2] = target: Glucocorticoid receptor (Homo sapiens) (UniProt P04150); experiment: GR-EFC Redistribution (AID 451; calls by dose curve; also: potency is read from the fitted curve at half-maximal effect); conditions: CHO-K1 GR-EFC translocation, beta-gal luminescence, 2 h
Outline: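 Translocation of GR-ED fusion to nuclear EA restores b-gal, read by luminescence after 1 h room-temperature detection. Engineered CHO-K1 biosensor cells, 1,000/well, exposed 2 h at 37 C to titrations up to 46 uM final.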

[3] = target: Mitogen-activated protein kinase 10 (Mus musculus) (UniProt Q61831); experiment: JNK3 AlphaScreen Assay (AID 530); conditions: JNK3 lysate, c-Jun phosphorylation; series mostly up to 25.6 µM;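 also: kinase came from lysate of stimulated human HepG2 cells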; also: potency is read from the fitted curve at half-maximal effect
Outline: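 Compound titrations were preincubated 15 minutes at room temperature with substrate, antibody and pre-activated JNK3-containing HepG2 lysate. Reactions were started with 10 uM ATP and stopped with EDTA-containing bead buffer for AlphaScreen detection.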

[4] = Stat Signaling Pathway (AID 446); conditions: ME-180 SIE beta-lactamase reporter, IL-6 stimulated, 5 h; series mostly up to 17.2 µM;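 also: ME-180 cervical cancer cells given 40 pM IL-6 alongside compound; SIE-controlled beta-lactamase reporter measured as 460/530 nm FRET emission ratio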
Outline: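 ME-180 SIE-bla cells; overnight plating; cpd + IL-6 40 pM, 5 h, 37 C; LiveBLAzer 2.5 h RT; 460/530 nm emission ratio. Normalized to 300 pM IL-6 and 125 nM JAK inhibitor controls.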

[5] = Cell Viability - N2a (AID 540; active = well fitted curve in the direction sought with a large enough effect; an effect the other way counts as inactive or inconclusive; also: nearly all actives have a fitted effect of over 45% in size); conditions: N2a mouse neuroblastoma cell viability; series mostly up to 92.2 µM
Outline: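 Mouse neuroblastoma N2a cells, 1500/well, exposed to compounds 40 h at 37 °C in complete medium. Viability measured as cellular ATP by CellTiter-Glo luminescence; AC50 from Hill fits of concentration-response.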

[6] = Cell Viability - HUV-EC-C (AID 542; active = well fitted curve in the direction sought with a large enough effect; an effect the other way counts as inactive or inconclusive; also: nearly all actives have a fitted effect of over 35% in size); conditions: HUV-EC-C endothelial cell viability, qHTS; series mostly up to 92.2 µM
Outline: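 HUV-EC-C human vascular endothelial cells, 1000/well, exposed to compound for 40 hr at 37 °C in complete medium. Intracellular ATP was read by CellTiter-Glo luminescence. AC50 came from Hill-equation fits of concentration-response data.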

[7] = Cell Viability - H-4-II-E (AID 543; active = well fitted curve in the direction sought with a large enough effect; an effect the other way counts as inactive or inconclusive; also: nearly all actives have a fitted effect of over 35% in size); conditions: H-4-II-E rat hepatoma viability; series mostly up to 92.2 µM
Outline: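 Rat hepatoma H-4-II-E cells, 1500 per well, treated 40 h at 37 °C in complete medium. Cellular ATP read by CellTiter-Glo luminescence; AC50 from Hill fits of concentration-response.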

[8] = Cell Viability - SH-SY5Y (AID 544; active = well fitted curve in the direction sought with a large enough effect; an effect the other way counts as inactive or inconclusive; also: nearly all actives have a fitted effect of over 55% in size); conditions: SH-SY5Y neuroblastoma cell viability; series mostly up to 92.2 µM
Outline: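 SH-SY5Y human neuroblastoma cells (1500/well) incubated 5 h, then compound-treated 40 h at 37 °C in complete medium. Viability read as intracellular ATP by CellTiter-Glo luminescence after 20 min; AC50 from Hill-equation fits of qHTS concentration-response.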

[9] = Cell Viability - Renal Proximal Tubule (AID 545; active = well fitted curve in the direction sought with a large enough effect; an effect the other way counts as inactive or inconclusive; also: nearly all actives have a fitted effect of over 40% in size); conditions: renal proximal tubule cells viability, primary cells of rat origin; series mostly up to 91.7 µM
Outline: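 In this qHTS format, normal rat kidney-derived proximal tubule cells in complete culture medium receive compound titrations, then sit 40 hours at 37 °C before luciferase-based ATP quantitation; potency is reported as AC50 from concentration-response curves.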

[10] = Cell Viability - Mesenchymal (AID 546; active = well fitted curve in the direction sought with a large enough effect; an effect the other way counts as inactive or inconclusive;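 also: cells exposed to compound for 40 hours before reading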); conditions: mesenchymal cells viability, qHTS; series mostly up to 91.7 µM
Outline: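 AC50 values reflect the drop in intracellular ATP in a human kidney mesenchymal line derived from normal glomeruli. Treatment lasts 40 hr at 37 °C in complete medium, and the signal comes from CellTiter-Glo luminescence.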

[11] = Cellular Toxicity (caspase-3) HepG2 (AID 654; active = well fitted curve in the direction sought with a large enough effect; an effect the other way counts as inactive or inconclusive;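 also: cells exposed to compound for 16 hours before reading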); conditions: HepG2 caspase-3 activation, luminescence, 0% = DMSO only, 100% = tamoxifen; series mostly up to 92.2 µM
Outline: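 HepG2 cells (1500/well) were treated 16 h at 37 °C in complete medium, then caspase 3/7 activity was read by Caspase-Glo luminescence. Data were normalized to DMSO and 100 uM tamoxifen; AC50 came from Hill-equation fits of qHTS concentration-response.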

[12] = Cellular Toxicity (caspase-3) Jurkat (AID 655; active = well fitted curve in the direction sought with a large enough effect; an effect the other way counts as inactive or inconclusive;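 also: cells exposed to compound for 16 h at 37 °C before reading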); conditions: Jurkat caspase-3 activation, luminescence, DMSO = 0%, tamoxifen = 100%; series mostly up to 92.2 µM
Outline: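 qHTS in human Jurkat T-cell leukemia line: 16 hr compound treatment at 37 °C, caspase-3/7 activity measured by Caspase-Glo luminescence. AC50 derived from Hill equation.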

[13] = Cellular Toxicity (caspase-3) HUV-EC-C (AID 656; active = well fitted curve in the direction sought with a large enough effect; an effect the other way counts as inactive or inconclusive); conditions: HUV-EC-C cells, caspase-3 activation (apoptosis), vehicle = 0, 100 µM tamoxifen = 100%; series mostly up to 92.2 µM
Outline: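 Concentration-dependent caspase 3/7 induction was assessed in HUV-EC-C cells exposed for 16 hours. Data scaled between DMSO and tamoxifen (100 uM) controls.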

[14] = Cellular Toxicity (caspase-3) SHSY5Y (AID 657; active = well fitted curve in the direction sought with a large enough effect; an effect the other way counts as inactive or inconclusive); conditions: SH-SY5Y caspase-3 activation, DMSO zero, 10 µM staurosporine = 100%; series mostly up to 91.7 µM
Outline: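 Readout: caspase-cleaved peptide-aminoluciferin substrate driving luciferase light in SH-SY5Y neuroblastoma cells after 16 h treatment. Response normalized to DMSO and 10 uM staurosporine controls.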

[15] = Cellular Toxicity (caspase-3) BJ (AID 658; active = well fitted curve in the direction sought with a large enough effect; an effect the other way counts as inactive or inconclusive); conditions: BJ fibroblasts, luminescence, normalized: DMSO 0%, staurosporine 100%; series mostly up to 91.7 µM
Outline: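 Readout: Caspase-Glo 3/7 luminescence increase in BJ cells after 16 hr treatment at 37 °C. Staurosporine and tamoxifen served as positive controls; AC50 values came from Hill modelling of data normalized to DMSO and 10 uM staurosporine.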

[16] = Cellular Toxicity (caspase-3) MRC-5 (AID 659; active = well fitted curve in the direction sought with a large enough effect; an effect the other way counts as inactive or inconclusive); conditions: MRC-5 cells, luminescence, normalized: DMSO 0%, 10 µM staurosporine 100%; series mostly up to 91.7 µM
Outline: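 Concentration-dependent caspase 3/7 activation is measured in human normal lung fibroblasts (MRC-5) following 16-hour treatment. AC50 values come from standard Hill-equation modeling of luminescence normalized to DMSO and 10 uM staurosporine.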

[17] = Cellular Toxicity (caspase-3) Mesangial (AID 660; active = well fitted curve in the direction sought with a large enough effect; an effect the other way counts as inactive or inconclusive;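 also: cells exposed to compound for 16 h before the caspase read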); conditions: mesangial cells, normalized: DMSO 0%, 100 µM tamoxifen 100%; series mostly up to 91.7 µM
Outline: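 Human renal glomerular mesangial cells, 1000/well, 5 h at 37 C before 16 h compound treatment. Caspase-Glo 3/7 luminescence after 20 min; normalized to DMSO and 100 uM tamoxifen, AC50 from Hill fit.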

[18] = Cellular Toxicity (caspase-3) SK-N-SH (AID 661; active = well fitted curve in the direction sought with a large enough effect; an effect the other way counts as inactive or inconclusive); conditions: SK-N-SH caspase-3 activation, qHTS, DMSO as zero, staurosporine as full; series mostly up to 91.7 µM
Outline: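 Human SK-N-SH neuroblastoma cells, 1500/well, were exposed to compounds for 16 hours at 37 °C. Caspase-Glo 3/7 luminescence was normalized to DMSO (basal) and 10 uM staurosporine (100%), and AC50 came from a Hill fit.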

[19] = Cellular Toxicity (caspase-3) H-4-II-E (AID 663; active = well fitted curve in the direction sought with a large enough effect; an effect the other way counts as inactive or inconclusive;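 also: cells exposed to compound for 16 hr before readout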); conditions: H-4-II-E rat hepatoma, scaled: DMSO 0%, 100 µM tamoxifen 100%; series mostly up to 92.2 µM
Outline: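 Apoptosis induction is scored as increased luminescence from caspase 3/7 substrate cleavage in rat hepatoma H-4-II-E cells exposed to compound for 16 hr. Activity is scaled between DMSO and 100 uM tamoxifen.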

[20] = Cellular Toxicity (caspase-3) Hek293 (AID 664; active = well fitted curve in the direction sought with a large enough effect; an effect the other way counts as inactive or inconclusive;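 also: cells exposed to compound for 16 h at 37 °C before readout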); conditions: HEK293 caspase-3 activation, DMSO = 0%, 100 µM tamoxifen = 100%; series mostly up to 92.2 µM
Outline: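 HEK293 cells in complete medium treated 16 h at 37 °C, then Caspase-Glo 3/7 luminescence read after 20 min at room temperature. Normalized to DMSO and 100 uM tamoxifen; AC50 from Hill fit of concentration-response.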

Measured: Potency

CCCCC(C=O)NC(=O)C(CC(C)C)NC(=O)OCc1ccccc1 (stereo not given)
inactive: [1] > 46 µM | [2] > 46 µM | [3]

CCC(=C(CC)c1ccc(O)cc1)c1ccc(O)cc1
inactive: [1] > 20.6 µM | [2] > 20.6 µM | [3]

O=S(=O)(O)c1ccc2cc(N=Nc3cc(S(=O)(=O)O)c4cccnc4c3O)ccc2c1
inactive: [1] > 46 µM | [2] > 9.22 µM | [3]

CN(C)c1ccccc1CN1CCCN(Cc2ccccc2N(C)C)C1c1ccncc1
inactive: [4] | [1] > 46 µM | [2] > 9.22 µM | [3]

CN[C@H]1[C@@H](O[C@@H]2[C@H](O[C@@H]3[C@@H](O)[C@@H](O)[C@@H](N=C(N)N)[C@@H](O)[C@@H]3N=C(N)N)O[C@H](C)[C@@]2(O)C=O)O[C@@H](CO)[C@@H](O)[C@H]1O
inactive: [4] | [1] > 20.6 µM | [2] > 20.6 µM | [3]

O=c1cc(-c2ccc(O)c(O)c2)oc2cc(O)cc(O)c12
inactive: [1] > 20.6 µM and > 46 µM | [2] > 20.6 µM and > 46 µM
active: [3] 6.31 µM

Clc1ccc(COC(Cn2ccnc2)c2ccc(Cl)cc2Cl)c(Cl)c1 (stereo not given)
inactive: [2] > 20.6 µM | [3]

CN1CCN2c3ncccc3Cc3ccccc3C2C1 (stereo not given)
inactive: [1] > 46 µM | [2] > 46 µM | [3]

CCCCC[C@H](O)C=C[C@H]1[C@H](O)CC(=O)[C@H]1CCCCCCC(=O)O
inactive: [1] > 46 µM | [2] > 46 µM | [3]

Cc1cc(NC(=O)Nc2ccc(N(C)C)cc2)c2cc(F)cc(F)c2n1
inactive: [1] > 46 µM | [2] > 46 µM

CN(C)CCN(Cc1ccc(Cl)cc1)c1ccccn1
inactive: [4] | [1] > 20.6 µM | [2] > 20.6 µM | [3]

NS(=O)(=O)c1cc(Cl)c(Cl)c(S(N)(=O)=O)c1
inactive: [4] | [1] > 20.6 µM | [2] > 20.6 µM | [3]

CC(NCCc1ccc(O)cc1)C(O)c1ccc(O)cc1 (stereo not given)
inactive: [4] | [1] > 20.6 µM

CC1C(=O)OC2C(O)C34C5CC(C(C)(C)C)C36C(OC(=O)C6O)OC4(C(=O)O5)C12O (stereo not given)
inactive: [1] > 46 µM | [2] > 46 µM | [3]

C=C1c2cccc(O)c2C(O)=C2C(=O)[C@@]3(O)C(O)=C(C(N)=O)C(=O)[C@@H](N(C)C)[C@@H]3[C@@H](O)[C@H]12
inactive: [4] | [1] > 20.6 µM | [2] > 20.6 µM | [3]

Cc1cc2nc3c(=O)[nH]c(=O)nc-3n(CC(O)C(O)C(O)CO)c2cc1C (stereo not given)
inactive: [4] | [1] > 20.6 µM | [2] > 20.6 µM and > 46 µM | [3]

Cc1ccc(NC(=O)c2cccc(N(C)C)c2)cc1NC(=O)c1ccc(O)cc1
inactive: [1] > 46 µM | [2] > 46 µM | [3]

NC(=O)c1nnn(Cc2cc(Cl)c(C(=O)c3ccc(Cl)cc3)c(Cl)c2)c1N
inactive: [4] | [1] > 46 µM | [2] > 9.22 µM | [3]

COc1nccc(-c2c(-c3ccc(F)cc3)ncn2C2CCC(O)CC2)n1 (stereo not given)
inactive: [1] > 46 µM | [2] > 46 µM

NCC1CCC(C(=O)O)CC1 (stereo not given)
inactive: [4] | [3]

C[C@@H]1C[C@H]2[C@@H]3CCC4=CC(=O)C=C[C@]4(C)[C@@]3(F)[C@@H](O)C[C@]2(C)[C@@]1(O)C(=O)CO
not listed: [1] | [2] | [3] | [4]
inactive: all other assays above

COc1ccc(CCN(C)CCCOc2ccc(S(=O)(=O)c3[nH]c4ccccc4c3C(C)C)cc2)cc1OC
inactive: [1] > 46 µM | [2] > 46 µM
